# From the supplement of paper PMC6411743
# ± gives the standard deviation of the averaged measurements. About 6,500 targets were measured; listed, in parts, are those with the largest changes and a random draw of the rest.
# How the values were obtained:
# Experiment in all cases: NP40-soluble protein abundance relative to vehicle (solubility fold change) (ratio); higher = more soluble protein in presence of ATP
# DDX50 = molecular target: T1, DDX50 (UniProt Q9BQ39)
# T1 sequence (whole entry): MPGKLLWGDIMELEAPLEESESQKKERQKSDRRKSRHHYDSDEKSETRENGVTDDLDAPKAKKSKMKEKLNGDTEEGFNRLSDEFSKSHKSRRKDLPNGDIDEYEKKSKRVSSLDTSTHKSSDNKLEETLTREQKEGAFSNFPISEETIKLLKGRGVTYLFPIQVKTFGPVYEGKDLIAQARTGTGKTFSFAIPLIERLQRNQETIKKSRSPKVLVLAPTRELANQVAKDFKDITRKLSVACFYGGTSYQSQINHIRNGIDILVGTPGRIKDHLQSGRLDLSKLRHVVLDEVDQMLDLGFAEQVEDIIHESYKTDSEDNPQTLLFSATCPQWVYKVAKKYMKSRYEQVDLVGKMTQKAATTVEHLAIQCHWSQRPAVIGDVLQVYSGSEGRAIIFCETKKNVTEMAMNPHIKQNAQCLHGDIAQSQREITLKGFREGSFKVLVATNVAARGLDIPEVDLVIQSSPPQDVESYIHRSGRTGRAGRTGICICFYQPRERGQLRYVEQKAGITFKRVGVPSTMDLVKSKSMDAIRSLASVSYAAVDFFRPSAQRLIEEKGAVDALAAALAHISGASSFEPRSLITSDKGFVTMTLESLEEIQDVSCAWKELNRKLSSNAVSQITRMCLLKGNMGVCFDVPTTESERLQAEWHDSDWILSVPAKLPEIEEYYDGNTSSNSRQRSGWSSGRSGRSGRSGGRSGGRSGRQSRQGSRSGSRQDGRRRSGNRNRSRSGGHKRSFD
# Procedure, shortened: (§1)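 Values are fold changes against the detergent-processed vehicle, based on vsn-normalised intensities. Jurkat crude lysate was treated at eight concentrations from 0.1 to 10 mM (10 min at room temperature, then 3 min at 37 °C), solubilised with 0.8% NP40 and benzonase, ultracentrifuged and analysed by TMT-labelled LC-MS/MS over three independent experiments.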
# PINX1 = molecular target: T2, PINX1 (UniProt Q96BK5)
# T2 sequence (whole entry): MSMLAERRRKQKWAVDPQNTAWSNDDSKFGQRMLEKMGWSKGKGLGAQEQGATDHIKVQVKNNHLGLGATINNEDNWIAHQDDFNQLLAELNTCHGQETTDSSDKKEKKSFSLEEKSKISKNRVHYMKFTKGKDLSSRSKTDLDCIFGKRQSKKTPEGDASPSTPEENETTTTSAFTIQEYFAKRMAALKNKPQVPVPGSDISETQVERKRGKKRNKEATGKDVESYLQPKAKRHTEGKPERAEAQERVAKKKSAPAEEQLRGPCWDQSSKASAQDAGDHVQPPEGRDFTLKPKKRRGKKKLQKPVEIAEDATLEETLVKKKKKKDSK
# Procedure, shortened: as §1
# [1] = molecular target: T3, UniProt Q969F9|Q969F9-2|G5E9V4
# T3 sequence (whole entry): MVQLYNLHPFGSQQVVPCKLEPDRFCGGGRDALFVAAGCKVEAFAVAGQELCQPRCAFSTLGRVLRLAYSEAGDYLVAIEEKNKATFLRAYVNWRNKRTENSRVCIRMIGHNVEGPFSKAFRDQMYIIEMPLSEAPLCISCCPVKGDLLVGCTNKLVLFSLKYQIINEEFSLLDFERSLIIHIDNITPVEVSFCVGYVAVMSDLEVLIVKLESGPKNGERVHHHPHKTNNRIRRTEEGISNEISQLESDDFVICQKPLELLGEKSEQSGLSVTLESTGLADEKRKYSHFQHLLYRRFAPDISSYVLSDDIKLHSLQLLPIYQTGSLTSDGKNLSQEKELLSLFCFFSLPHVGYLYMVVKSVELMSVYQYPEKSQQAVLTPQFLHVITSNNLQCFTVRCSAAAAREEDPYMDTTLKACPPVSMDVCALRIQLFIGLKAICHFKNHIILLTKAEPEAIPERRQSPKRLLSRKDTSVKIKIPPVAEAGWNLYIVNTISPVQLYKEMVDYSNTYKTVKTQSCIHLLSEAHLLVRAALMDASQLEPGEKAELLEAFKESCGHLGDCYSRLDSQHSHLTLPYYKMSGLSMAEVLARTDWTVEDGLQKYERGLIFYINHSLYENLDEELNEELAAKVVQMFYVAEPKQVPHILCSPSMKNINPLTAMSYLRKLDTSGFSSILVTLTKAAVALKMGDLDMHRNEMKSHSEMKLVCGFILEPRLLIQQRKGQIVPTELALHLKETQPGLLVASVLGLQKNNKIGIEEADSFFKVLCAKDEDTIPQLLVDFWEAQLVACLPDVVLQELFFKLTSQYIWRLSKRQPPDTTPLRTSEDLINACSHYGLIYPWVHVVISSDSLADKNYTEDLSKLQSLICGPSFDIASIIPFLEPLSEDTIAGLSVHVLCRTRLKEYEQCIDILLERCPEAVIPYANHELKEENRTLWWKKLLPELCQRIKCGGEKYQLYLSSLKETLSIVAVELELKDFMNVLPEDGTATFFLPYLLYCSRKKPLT
# Procedure, shortened: as §1
# UniProt Q96G25|Q96G25-2 = molecular target: T4, UniProt Q96G25|Q96G25-2
# T4 sequence (whole entry): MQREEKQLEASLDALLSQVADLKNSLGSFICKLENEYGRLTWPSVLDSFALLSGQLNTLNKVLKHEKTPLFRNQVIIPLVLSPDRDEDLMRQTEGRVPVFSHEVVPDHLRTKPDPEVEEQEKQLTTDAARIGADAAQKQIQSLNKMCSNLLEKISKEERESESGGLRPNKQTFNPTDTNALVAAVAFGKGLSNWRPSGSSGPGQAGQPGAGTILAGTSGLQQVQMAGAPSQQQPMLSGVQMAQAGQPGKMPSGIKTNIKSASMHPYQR
# Procedure, shortened: as §1
# UniProt Q9BUA3 = molecular target: T5, UniProt Q9BUA3
# T5 sequence (whole entry): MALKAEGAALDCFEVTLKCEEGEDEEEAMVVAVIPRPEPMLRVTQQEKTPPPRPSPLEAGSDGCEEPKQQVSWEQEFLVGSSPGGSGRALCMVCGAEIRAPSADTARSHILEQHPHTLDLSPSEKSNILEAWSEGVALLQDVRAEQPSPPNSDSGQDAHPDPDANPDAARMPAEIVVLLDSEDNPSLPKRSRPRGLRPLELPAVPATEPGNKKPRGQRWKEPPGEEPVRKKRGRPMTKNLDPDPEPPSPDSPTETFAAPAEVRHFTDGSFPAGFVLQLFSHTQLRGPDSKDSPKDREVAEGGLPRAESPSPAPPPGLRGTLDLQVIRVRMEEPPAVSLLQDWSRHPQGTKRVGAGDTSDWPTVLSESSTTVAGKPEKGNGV
# Procedure, shortened: as §1
# UniProt Q9H993 = molecular target: T6, UniProt Q9H993
# T6 sequence (whole entry): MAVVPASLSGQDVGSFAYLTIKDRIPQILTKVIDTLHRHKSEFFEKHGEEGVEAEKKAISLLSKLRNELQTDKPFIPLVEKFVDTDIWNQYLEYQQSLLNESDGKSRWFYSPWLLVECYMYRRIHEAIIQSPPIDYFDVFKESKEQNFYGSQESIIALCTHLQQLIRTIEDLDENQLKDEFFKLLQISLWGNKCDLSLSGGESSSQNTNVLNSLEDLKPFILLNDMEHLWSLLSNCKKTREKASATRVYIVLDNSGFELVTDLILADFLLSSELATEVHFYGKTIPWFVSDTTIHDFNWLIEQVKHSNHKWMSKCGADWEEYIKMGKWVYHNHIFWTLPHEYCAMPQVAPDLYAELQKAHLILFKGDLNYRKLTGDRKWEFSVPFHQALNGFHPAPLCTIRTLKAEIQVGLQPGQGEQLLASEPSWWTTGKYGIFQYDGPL
# Procedure, shortened: as §1
# VRK1 = molecular target: T7, VRK1 (UniProt Q99986)
# T7 sequence (whole entry): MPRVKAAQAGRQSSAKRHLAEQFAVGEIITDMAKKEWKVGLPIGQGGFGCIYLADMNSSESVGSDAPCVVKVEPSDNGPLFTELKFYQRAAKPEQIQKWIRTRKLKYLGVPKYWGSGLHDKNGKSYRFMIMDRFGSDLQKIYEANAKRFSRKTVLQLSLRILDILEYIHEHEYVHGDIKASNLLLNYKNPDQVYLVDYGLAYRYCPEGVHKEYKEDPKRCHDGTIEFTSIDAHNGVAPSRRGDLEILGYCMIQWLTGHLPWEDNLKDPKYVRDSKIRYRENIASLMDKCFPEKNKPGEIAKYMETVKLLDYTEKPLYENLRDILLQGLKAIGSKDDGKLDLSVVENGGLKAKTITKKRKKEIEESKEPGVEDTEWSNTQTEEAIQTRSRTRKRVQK
# Procedure, shortened: as §1
structure (smiles),measurement,setting,value
Nc1ncnc2c1ncn2[C@@H]1O[C@H](COP(=O)(O)OP(=O)(O)OP(=O)(O)O)[C@@H](O)[C@H]1O [adenosine triphosphate],NP40-soluble protein abundance,DDX50; concentration: 1mM,1.35 ± 0.086
same,NP40-soluble protein abundance,DDX50; concentration: 2mM,1.67 ± 0.17
same,NP40-soluble protein abundance,DDX50; concentration: 4mM,2.19 ± 0.26
same,NP40-soluble protein abundance,DDX50; concentration: 6mM,2.88 ± 0.35
same,NP40-soluble protein abundance,DDX50; concentration: 8mM,3.54 ± 0.54
same,NP40-soluble protein abundance,DDX50; concentration: 10mM,4.32 ± 0.63
same,NP40-soluble protein abundance,PINX1; concentration: 1mM,1.52 ± 0.023
same,NP40-soluble protein abundance,PINX1; concentration: 2mM,1.64 ± 0.086
same,NP40-soluble protein abundance,PINX1; concentration: 4mM,1.78 ± 0.11
same,NP40-soluble protein abundance,PINX1; concentration: 6mM,1.95 ± 0.1
same,NP40-soluble protein abundance,PINX1; concentration: 8mM,1.91 ± 0.13
same,NP40-soluble protein abundance,PINX1; concentration: 10mM,2.03 ± 0.14
same,NP40-soluble protein abundance,[1]; concentration: 1mM,1.07 ± 0.16
same,NP40-soluble protein abundance,[1]; concentration: 2mM,1.11 ± 0.22
same,NP40-soluble protein abundance,[1]; concentration: 4mM,1.05 ± 0.26
same,NP40-soluble protein abundance,[1]; concentration: 6mM,1.05 ± 0.15
same,NP40-soluble protein abundance,[1]; concentration: 8mM,0.905 ± 0.044
same,NP40-soluble protein abundance,[1]; concentration: 10mM,0.962 ± 0.11
same,NP40-soluble protein abundance,UniProt Q96G25|Q96G25-2; concentration: 1mM,1 ± 0.11
same,NP40-soluble protein abundance,UniProt Q96G25|Q96G25-2; concentration: 2mM,0.976 ± 0.074
same,NP40-soluble protein abundance,UniProt Q96G25|Q96G25-2; concentration: 4mM,1.06 ± 0.035
same,NP40-soluble protein abundance,UniProt Q96G25|Q96G25-2; concentration: 6mM,1.07 ± 0.11
same,NP40-soluble protein abundance,UniProt Q96G25|Q96G25-2; concentration: 8mM,0.993 ± 0.039
same,NP40-soluble protein abundance,UniProt Q96G25|Q96G25-2; concentration: 10mM,0.965 ± 0.1
same,NP40-soluble protein abundance,UniProt Q9BUA3; concentration: 1mM,1.02 ± 0.11
same,NP40-soluble protein abundance,UniProt Q9BUA3; concentration: 2mM,1.03 ± 0.09
same,NP40-soluble protein abundance,UniProt Q9BUA3; concentration: 4mM,1.03 ± 0.082
same,NP40-soluble protein abundance,UniProt Q9BUA3; concentration: 6mM,1.04 ± 0.12
same,NP40-soluble protein abundance,UniProt Q9BUA3; concentration: 8mM,0.992 ± 0.08
same,NP40-soluble protein abundance,UniProt Q9BUA3; concentration: 10mM,1 ± 0.019
same,NP40-soluble protein abundance,UniProt Q9H993; concentration: 1mM,1.08 ± 0.068
same,NP40-soluble protein abundance,UniProt Q9H993; concentration: 2mM,1.05 ± 0.06
same,NP40-soluble protein abundance,UniProt Q9H993; concentration: 4mM,1.02 ± 0.039
same,NP40-soluble protein abundance,UniProt Q9H993; concentration: 6mM,0.991 ± 0.072
same,NP40-soluble protein abundance,UniProt Q9H993; concentration: 8mM,1.04 ± 0.047
same,NP40-soluble protein abundance,UniProt Q9H993; concentration: 10mM,1.01 ± 0.053
same,NP40-soluble protein abundance,VRK1; concentration: 1mM,1.39 ± 0.026
same,NP40-soluble protein abundance,VRK1; concentration: 2mM,1.43 ± 0.021
same,NP40-soluble protein abundance,VRK1; concentration: 4mM,1.44 ± 0.039
same,NP40-soluble protein abundance,VRK1; concentration: 6mM,1.51 ± 0.057
same,NP40-soluble protein abundance,VRK1; concentration: 8mM,1.52 ± 0.031
same,NP40-soluble protein abundance,VRK1; concentration: 10mM,1.48 ± 0.063
